Compounds without any hit were thinned out: in the full panel of roughly 83,000, 20% have a hit.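 The endpoint reported here, percent growth, reads 100 for growth as untreated, 0 for no net growth and -100 for all cells dead.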 Unmarked numbers belong to inactive results. Active and inactive are the calls of the source. How the source made its calls: active means growth percent below 10; inactive means the rest.
Columns and labels:
Assay in all cases: NCI-60 one-dose screen, 48 h (100 = growth as untreated, 0 = no growth, -100 = all killed)
Details in all cases: 10 µM unless noted
[1] = test system: HCT-15 colon
[2] = test system: HT29 colon
[3] = test system: SNB-75 CNS
[4] = test system: SNB-19 CNS
[5] = test system: U251 CNS
[6] = test system: PC-3 prostate
[7] = test system: SK-MEL-5 melanoma
[8] = test system: UACC-62 melanoma
[9] = test system: LOX IMVI melanoma
[10] = test system: SK-MEL-28 melanoma

Compound | growth [1] | growth [2] | growth [3] | growth [4] | growth [5] | growth [6] | growth [7] | growth [8] | growth [9] | growth [10]
Nc1n[nH]c2cccc(C#Cc3cccc(NC(=O)c4cc(N5CCOCC5)cc(C(F)(F)F)c4)c3)c12 | 36.9% | 22.6% | 71.5% | 83.9% | 56.3% | 69% | 55.7% | 14% | 18.6% | 24.5%
Cc1ccc(C(=O)/C(=C/c2ccc([N+](=O)[O-])cc2)S(=O)Cc2ccccc2)cc1 (stereo not given) | -8.82% (active) | -21% (active) | 43.4% | 34.8% | 13.4% | -0.822% (active) | 37.8% | -54.9% (active) | -82.1% (active) | 17.1%
Oc1ccc(CNNc2ccnc3c(O)cccc23)c2cccnc12 | 23.9% | 73.8% | 54.9% | 29.7% | 25.8% | 29.7% | -20.2% (active) | 24.6% | 16.4% | 49.7%
CC(=O)Nc1nc2c(c(N)c1C#N)C(c1cccc(Cl)c1)C1=C(CCCC1=O)N2c1sc2c(c1C#N)CCCC2 (stereo not given) | 30.1% | 29.4% | 81% | 69.7% | 42.3% | 20.8% | 61.5% | 59.8% | 51.5% | 82.4%
c1ccc(-c2n(Cc3ccc4ccccc4n3)cc[n+]2Cc2ccc3ccccc3n2)cc1 | 102% | 22.8% | 42.6% | 8.24% (active) | 14.7% | 27% | -73.4% (active) | -10.3% (active) | 19.5% | 24.5%
NCCCn1c2c(c3cc(-c4ccn[nH]4)ccc3c1=O)C(=O)c1ccccc1-2 | 31.2% | 9.31% (active) | 42.2% | 55% | 37.1% | 50% | 58.4% | 78% | 47.1% | 111%
C=CCn1c(CN2CCN(c3cc4c(cc3F)c(=O)c(C(=O)O)cn4C3CC3)CC2)n[nH]c1=S | 103% | 90.5% | 99.8% | 107% | 103% | 101% | 106% | 99.9% | 81.8% | 97.2%
COc1ccc(/C(=N\O)c2cc(C)c(OC)c(C)c2)cc1O | 16.3% | -8.4% (active) | 38.4% | 29.8% | 22.1% | 37.6% | -7.18% (active) | 35.3% | 24.2% | 55.4%
CN(C)c1ccc(-c2ccc3[nH]c(=O)nc(-c4ccc(F)cc4)c3c2)cn1 | 33.2% | 11% | 11.2% | 36.2% | 31.3% | 41.7% | 20.3% | 28.4% | 41.3% | 69.2%
O=CN1N=C(c2ccc3c(c2)OCO3)CC1c1cccc(Nc2ccnc3cc(C(F)(F)F)ccc23)c1 (stereo not given) | 70.9% | 73.4% | 89% | 89.8% | 88.7% | 56.8% | 50.7% | 55.2% | 76% | 100%
O=C(CCl)N1CCCc2ccccc21 | 99.8% | 103% | 72.6% | 100% | 105% | 96.8% | 95.7% | 94.3% | 99.6% | 103%
CN1CCN(CC#CCOC(=O)CNC(=O)[C@]23CCC(C)(C)C[C@H]2C2=CC[C@@H]4[C@@]5(C)CC[C@H](O)C(C)(C)[C@@H]5CC[C@@]4(C)[C@]2(C)CC3)CC1 | 77% | 75.5% | 80.9% | 87.1% | 83.3% | 83.4% | 88.6% | 90.3% | 81.3% | 104%
CC(C)(C)CC(C)(C)Cc1ccc(OCCOCC[N+](C)(C)Cc2ccccc2)cc1 | 97% | 9.89% (active) | -9% (active) | -7.68% (active) | 2.86% (active) | 10.1% | -98.8% (active) | -36.1% (active) | 10.5% | 20.5%

Reference: PubChem BioAssay (NCI)
